Screens: PubChem, National Center for Advancing Translational Sciences (NCATS)
Only some compounds are listed: those with a hit (about 5.3% of all), similar ones and a draw of the others.
JMJD2A Tudor: JMJD2A Tudor domain (human) inhibition; O75164; AlphaScreen JMJD2A-Tudor / H3K4me3 peptide binding; Potency, µM (series often up to 114 µM), for inactives: at the highest dose activity change, negative = inhibition, most hits filed as inhibitors; hit rate 4.4% among 390,000; note: potency is the fitted concentration of half-maximal effect; % is set by controls: 0 for no effect and ±100 for the full control effect; nearly all actives have a fitted effect of over 50% in size
CtBP-E1A inh: inhibitors of CtBP/E1A interaction. AlphaScreen GST-E1A/His-CtBP binding, 1536-well; hits give low values. activity change, % (test concentration not listed). hit rate 0.49% among 340,000. AID 651724; in the data active = activity change below about -65%; inconclusive = mostly about -30% to -63%; note: % is set by controls: 0 for no effect and ±100 for the full control effect
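Homogeneous bead-based format: GST-tagged E1A captured on glutathione donor beads, His-tagged CtBP on nickel acceptor beads; compounds precede bead addition by 2 h at 37 °C.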
TDP1 block: inhibitors of human tyrosyl-DNA phosphodiesterase TDP1; AID 485290; recombinant TDP1, AlphaScreen DNA substrate cleavage; hit rate 0.28% among 350,000; Potency, µM (highest dose often 130 µM), inactives show at the highest dose activity change, negative = inhibition, actives largely listed as inhibitors; Q9NUW8; note: potency is the fitted concentration of half-maximal effect; % is set by controls: 0 for no effect and ±100 for the full control effect; nearly all actives have a fitted effect of over 40% in size
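Steps: enzyme plus compound, 15 min RT; add biotin/phosphotyrosine-FITC oligonucleotide (15 nM final), react 5 min; add donor/acceptor beads (10 ug/ml final), 10 min; read AlphaScreen. Tdp1 at 1 nM final.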
Six1-Eya2 inh: blocks human Six1 binding to Eya2 | AlphaScreen GST-Six1/His-Eya2 binding, biochemical; hits give low values | activity change, % (no concentration beside the values) | hit rate 0.56% among 360,000 | AID 651725; in the data active = activity change below about -65%; inconclusive = mostly about -30% to -63%; note: % is set by controls: 0 for no effect and ±100 for the full control effect
Target sequence (O00167 whole entry, looked up): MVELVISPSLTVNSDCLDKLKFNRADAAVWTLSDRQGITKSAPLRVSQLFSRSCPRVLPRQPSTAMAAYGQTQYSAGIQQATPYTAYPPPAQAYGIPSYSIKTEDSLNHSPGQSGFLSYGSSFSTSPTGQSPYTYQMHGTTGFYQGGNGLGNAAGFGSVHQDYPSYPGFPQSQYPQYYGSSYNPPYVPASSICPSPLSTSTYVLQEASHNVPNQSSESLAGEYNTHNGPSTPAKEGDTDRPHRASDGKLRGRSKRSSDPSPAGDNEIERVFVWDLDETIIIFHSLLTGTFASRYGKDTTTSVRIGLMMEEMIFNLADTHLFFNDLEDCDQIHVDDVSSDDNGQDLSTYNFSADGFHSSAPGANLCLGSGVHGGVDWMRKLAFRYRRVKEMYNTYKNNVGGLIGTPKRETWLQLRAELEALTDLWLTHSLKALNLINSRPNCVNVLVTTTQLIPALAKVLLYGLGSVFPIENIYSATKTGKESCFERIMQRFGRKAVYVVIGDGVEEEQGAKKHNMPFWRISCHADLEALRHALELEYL
Target sequence (Q15475 whole entry, looked up): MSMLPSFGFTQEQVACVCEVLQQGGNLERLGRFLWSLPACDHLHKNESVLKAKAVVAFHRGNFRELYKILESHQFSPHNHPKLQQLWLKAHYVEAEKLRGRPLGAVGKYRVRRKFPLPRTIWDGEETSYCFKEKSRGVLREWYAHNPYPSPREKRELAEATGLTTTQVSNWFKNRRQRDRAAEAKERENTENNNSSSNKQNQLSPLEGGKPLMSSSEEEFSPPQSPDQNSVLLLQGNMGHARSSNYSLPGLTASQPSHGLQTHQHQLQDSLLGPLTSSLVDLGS
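Homogeneous AlphaScreen proximity assay pairing GST-Six1 with His-tagged Eya2 (added as 5X mix: 250 nM and 500 nM) in 50 mM Tris pH 8.0, 300 mM NaCl, 1 mM TCEP. Glutathione donor and nickel acceptor beads; 1 h, 37 °C, dark.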
BAZ2B inh: BAZ2B (human) inhibition. Q9UIF8. AlphaScreen BAZ2B-H3K14Ac peptide displacement. Potency, µM (titrated, usually from 114 µM), for inactives: at the top dose activity change, negative = inhibition, actives largely listed as inhibitors. hit rate 4.4% among 360,000. AID 504333; note: potency is the fitted concentration of half-maximal effect; % is set by controls: 0 for no effect and ±100 for the full control effect; nearly all actives have a fitted effect of over 60% in size
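Inhibition is scored as reduced AlphaScreen emission. The BAZ2B/b-H3(5-23)K14Ac complex (50 nM each) in PBS pH 7.4, 0.01% Tween-20 meets compound (up to 110 uM) for 30 min at RT before bead addition.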
HP1b chromo inh: HP1-beta chromodomain-methylated histone interaction inhibition; P83916; AlphaScreen HP1-beta / biotin-H3K9me3 peptide binding; Potency, µM (series often up to 114 µM), inactives show at the highest dose activity change, negative = inhibition, hits mostly inhibitors; hit rate 0.56% among 390,000; AID 540317; note: potency is the fitted concentration of half-maximal effect; nearly all actives have a fitted effect of over 70% in size
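Compound inhibition of the preformed complex between 50 nM HP1-beta and 50 nM biotinylated H3K9me3 peptide was read by AlphaScreen. Buffer was PBS pH 7.4 with 0.01% Tween-20. Incubations ran 30 min at room temperature, with 10 ug/mL donor/acceptor beads.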
The depositor's hits bear a star; ? = inconclusive; . = not tested or not shown; [ ] = dose if it differs, or a comment. Unless noted, calls come from the whole dose curve; as a rule, active = well fitted inhibition curve with a large enough effect; inconclusive = small, poorly fitted or top-dose-only effect; inactive = no such curve, though single readings can be large or run the other way.

SMILES	JMJD2A Tudor	CtBP-E1A inh	TDP1 block	Six1-Eya2 inh	BAZ2B inh	HP1b chromo inh
Cc1ccc(CN2CCN(/N=C/c3ccc(C(=O)O)cc3)CC2)cc1	-19%	-1	6%	7	-7%	6%
Cc1ccc(OCc2nc(C#N)c(NCCCn3ccnc3)o2)cc1	8%[11.4 µM]	-15	7%	-10	50µM*	-20%
CCOC(=O)N1CCC(NCCNC(=O)c2ccc(Cl)cc2)CC1	2.8µM*	-2	-1%	-5	?	-38%
COc1ccc(-c2c(C(=O)O)nc3ccccc3c2C(=O)O)cc1	25µM*	4	-4%	5	-28%	2%
NS(=O)(=O)c1ccc(NC(=O)CN2CCN(S(=O)(=O)c3ccc(F)cc3)CC2)cc1	14µM*	1	4%	2	-13%	11%
Cc1ccn2c(=O)cc(COc3ccc(NC(=O)COc4ccccc4)cc3)nc2c1	-15%	.	0%	.	3%	15%[57 µM]
COc1ccc(NC(=O)C2CCCO2)cc1 (stereo unspecified)	-12%	42	2%	0	1%	60%
CCOC(=O)c1ccccc1NC(=O)Cn1c(=O)n(CCC(=O)N2CCc3ccccc3C2)c(=O)c2ccccc21	-18%	.	8%	.	2%	56%
CCOC(=O)C1=C(C)N(c2ccc(C)c(C)c2)C(=O)/C1=C\c1ccco1	32µM*	-2	10%	-5	32µM*	-51%
Cc1cccc(N=C2NC(=O)/C(=C/c3cccn3C)S2)c1C	?	-15	.	-28	32µM*	-16%
CCNC(=O)C(=O)N/N=C/c1cc([N+](=O)[O-])ccc1O	14µM*	-94*	9%	-92*	8.9µM*	37%
CCN(CC)CCOc1ccc(/C(=C(\Cl)c2ccccc2)c2ccccc2)cc1	32µM*	-25	14%[56.1 µM]	-7	?	?
O=C1/C(=C/c2ccco2)SC(=S)N1CCC(=O)N1CCCCC1CCO (stereo unspecified)	-5%	.	5%	?	50µM*	37%
O=S(=O)(c1ccc(-c2cc(C(F)(F)F)on2)s1)N1CCN(c2ccc(F)cc2)CC1	-2%	.	3%	.	1%	41%
Cc1nnc2sc(SCc3ccc(Br)cc3)nn2c1=O	-4%	2	3%	1	.	20%
Cc1ccccc1NC(=O)c1cccc2c(=O)c3c([nH]c12)CCCC3	2%	.	6%	.	1%	49%
O=C1OC(c2ccccc2)=N/C1=C\C=C\c1ccco1	?	-1	45µM*	0	?	-17%
CCc1ccc(CNC(=O)c2ccc(CSc3nc4ccncc4n3Cc3ccccc3)cc2)cc1	-33%	.	8%	.	-4%	20%
Nn1cnnc1SC1CCCCC1NS(=O)(=O)c1ccccc1 (stereo unspecified)	-21%	-4	-4%	16	71µM*	7%
NN1C(=O)NC(c2ccccc2)(c2ccccc2)C1=O	25µM*	-16	0%	0	-5%	29%
CC(C)(Sc1ccc(CCN(CCCCC2CCCCC2)C(=O)NC2CCCCC2)cc1)C(=O)O	79µM*	-2	10%[56.1 µM]	-6	79µM*	14%
CN(C)c1ccc(C2CC(=O)C=C(Nc3ccccc3N)C2)cc1 (stereo unspecified)	?	-12	7%	-26	45µM*	-6%
c1ccc(COc2ccc(OCCCCN3CCCC3)cc2)cc1	1.4µM*	5	3%	-6	56µM*	?
Fc1ccc(CNCc2ccccc2Cl)cc1	20µM*	1	-3%	15	.	?
CC1=NN(c2ccccc2)C(=O)C1N=Nc1cccc(O)c1 (stereo unspecified)	?	?	7%	-30	?	-16%
SMILES	JMJD2A Tudor	CtBP-E1A inh	TDP1 block	Six1-Eya2 inh	BAZ2B inh	HP1b chromo inh
Cc1cc2c(s1)c1cnn(Cc3c(Cl)ccc(C)c3F)c(=O)c1n2C	-27%	.	.	.	.	.
COc1ccc(-n2c(-c3ccc(Cl)cc3)cc3c2CC(C)(C)CC3=O)c(OC)c1	14µM*	.	13%	.	11µM*	?
COc1cccc(CNC(=O)C2CCN(Cc3cc4ccccc4n3Cc3ccc(C)cc3)CC2)c1	-25%	.	5%	.	-21%	38%
CC(Cc1ccccc1)(NC(=O)CN)c1ccccc1 (stereo unspecified)	.	.	0%	.	79µM*	.
COc1ccc(NC(=O)c2ccc(-c3ccc(-c4noc(C)n4)cc3C)cc2)cc1OCCN(C)C	.	.	21%	.	.	.
Cc1ccc2c(c1)N(C(=O)N1CCC(C(=O)NCc3ccccc3F)CC1)CC(C)O2 (stereo unspecified)	?	.	4%	.	-22%	39%
Cc1cc(Br)cc2c(C(=O)OCC(=O)c3ccccc3)cc(-c3ccccc3)nc12	-8%	.	.	.	-1%	62%
COc1ccc2c(c1)CC(C(=O)NCCN1CCN(c3cccc(Cl)c3)CC1)CO2 (stereo unspecified)	?	.	5%	.	?	6%[57 µM]
COc1ccc(CCNC(=O)c2cnc3sc(N4CCOCC4)nn3c2=O)cc1OC	-5%	.	0%	.	1%	17%
COc1ccc(C2C=C(c3ccc(F)cc3)Nc3nc(-c4ccc(Cl)cc4)nn32)cc1 (stereo unspecified)	-34%	.	.	.	-1%	68%
COc1cccc(CN(C(=O)c2cccs2)C2CCS(=O)(=O)C2)c1 (stereo unspecified)	56µM*	20	3%	11	-14%	10%
CCc1nnc(NC(=O)c2cc(Cl)ccn2)s1	16µM*	-93*	.	-77*	20µM*	51%
CCOc1ccccc1C1C(C#N)=C(N)SC(N)=C1C#N	79µM*	3	7%	-6	2%	1%
Cc1ccc(/C=N/N2CCN(C3c4ccccc4-c4ccccc43)CC2)o1	45µM*	.	.	-3	35µM*	?
COc1cccc(/C=C2/SC(=S)N(CCCC(=O)Nc3ccc(O)cc3)C2=O)c1	?	?	5%	-17	?	-3%
CC(=O)c1ccc(OCC(=O)Nc2ccc(N3CCCCC3)cc2)cc1	?	.	8%	-28	45µM*	?
